Screening data: PubChem, National Center for Advancing Translational Sciences (NCATS)
miR-21 reporter: qHTS Assay for Modulators of miRNAs and/orActivators of miR-21. HeLa miR-21 FLuc reporter, luciferase, 48 h. Potency, µM (top dose mostly 38.3 µM), hits mostly activators. 340,000 tested, under 10 active;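 further: miR-21 action dims this reporter so a rising signal means less miR-21 action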
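Luminescence from a firefly luciferase reporter carrying a miR-21 binding site downstream, stably expressed under a CMV promoter in HeLa cells that make miR-21 endogenously, reports miRNA modulation after 48 h compound exposure up to approximately 40uM final.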
TDP1 inh: qHTS Assay for Inhibitors of Tyrosyl-DNA Phosphodiesterase (TDP1) | Tyrosyl-DNA phosphodiesterase 1 (Homo sapiens), Q9NUW8 | recombinant TDP1, AlphaScreen DNA substrate cleavage | Potency, µM (highest dose often 130 µM), hits mostly inhibitors | 350,000 compounds, 0.28% hits; further: nearly all actives have a fitted effect of over 40% in size
Target sequence (Q9NUW8 whole entry, looked up): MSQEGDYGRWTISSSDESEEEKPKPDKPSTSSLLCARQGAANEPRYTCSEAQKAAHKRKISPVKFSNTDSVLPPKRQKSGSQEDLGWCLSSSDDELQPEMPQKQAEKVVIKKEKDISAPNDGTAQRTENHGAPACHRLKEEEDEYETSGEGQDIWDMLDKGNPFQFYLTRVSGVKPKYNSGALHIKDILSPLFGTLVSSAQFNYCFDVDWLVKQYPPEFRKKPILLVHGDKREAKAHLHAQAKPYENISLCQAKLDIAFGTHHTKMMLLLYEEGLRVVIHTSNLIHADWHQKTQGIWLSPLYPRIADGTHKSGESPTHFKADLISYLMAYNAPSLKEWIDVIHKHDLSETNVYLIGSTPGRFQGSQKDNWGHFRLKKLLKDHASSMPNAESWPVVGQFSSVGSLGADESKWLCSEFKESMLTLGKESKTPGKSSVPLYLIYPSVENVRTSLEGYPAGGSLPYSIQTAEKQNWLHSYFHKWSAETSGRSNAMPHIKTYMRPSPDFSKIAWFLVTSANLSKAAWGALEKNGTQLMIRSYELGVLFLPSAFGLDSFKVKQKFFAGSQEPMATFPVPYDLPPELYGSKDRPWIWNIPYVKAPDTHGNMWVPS
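E. coli-derived human Tdp1, 1 nM final. Cpd preinc 15 min RT; substrate 15 nM final, 5 min RT; AS bead mix 10 ug/ml final, 10 min RT. Signal loss = tyrosine-FITC cleavage. No-enzyme wells = max signal.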
uPA generation: qHTS for Inhibitors of Cell Surface uPA Generation; AID 540303, 2011; Potency, µM (top dose mostly 38.3 µM), usual class: inhibitors; cell surface uPA generation assay, qHTS; 330,000 compounds, 0.31% hits; active means well fitted inhibition curve with a large enough effect; inconclusive means small, poorly fitted or top-dose-only effect; inactive means no such curve, though single readings can be large or run the other way; tested in mouse RAW 264.7 cells; further: nearly all actives have a fitted effect of over 55% in size
DT40 TDP1 no CPT: qHTS for Inhibitors of human tyrosyl-DNA phosphodiesterase 1 (TDP1): qHTS in cells in absence of CPT; DT40 Tdp1-/- hTDP1 cells, no CPT, ATP luminescence, 48 h; Potency, µM (titrated, usually from 46.2 µM), most hits filed as inhibitors; 420,000 compounds, 15% hits; further: nearly all actives have a fitted effect of over 55% in size
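No-CPT arm: Tdp1-/-;hTDP1 DT40 cells (400/well) plus compounds, incubated ≥48 hr at 37 °C. Readout CellTiter-Glo luminescence.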
DT40 TDP1 CPT: qHTS for Inhibitors of human tyrosyl-DNA phosphodiesterase 1 (TDP1): qHTS in cells in presence of CPT. Potency, µM (titrated, usually from 46.2 µM), usual class: inhibitors. chicken DT40 Tdp1-/-;hTDP1 cells + 20 nM CPT, ATP luminescence, 48 h. AID 686979, 2013. 420,000 compounds, 12% hits; further: nearly all actives have a fitted effect of over 55% in size
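Chicken DT40 Tdp1-/- cells complemented with human TDP1, 400 cells/well, exposed to compounds plus 20 nM camptothecin for at least 48 h at 37 C; viability read as ATP content by CellTiter-Glo luminescence.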
A number is an active result; . = inactive; ? = inconclusive; / = no result given. Hits are enriched below; roughly 16% of the tested compounds scored in any of these assays. Unless noted, the call rests on the fitted dose curve; in most records, active means well fitted curve in the direction sought with a large enough effect; inconclusive means small, poorly fitted or top-dose-only effect, or another doubt; inactive means no such curve, though single readings can be large; an effect the other way counts as inactive or inconclusive.

SMILES	miR-21 reporter	TDP1 inh	uPA generation	DT40 TDP1 no CPT	DT40 TDP1 CPT
Cc1ccc(-c2ccc(SCC(=O)N3CCc4ccccc43)nn2)cc1	.	.	/	/	/
CC(=O)N1c2ccccc2C(=O)C1N1CCN(c2ccccc2)CC1 (centres undefined)	.	.	/	?	?
Cc1[nH]c2ccccc2c1SCCNC(=O)c1ccc(S(=O)(=O)N2CCCC2)cc1	.	.	.	?	.
COc1cccc(C(=O)NC2CCCc3ccccc32)c1OC (centres undefined)	.	/	.	23µM	?
COc1ccc(C(=O)N2CCC[C@@]3(CCN(Cc4ccccc4OC)C3)C2)cc1	/	/	/	?	.
CCOC(=O)C1CCCN(Cc2nc(N)nc(Nc3ccc(Cl)cc3)n2)C1 (centres undefined)	.	.	.	16.4µM	?
COc1cccc(CNC(=O)C(=O)NCCc2ccc(OC)c(OC)c2)c1	.	.	.	?	?
Cc1cccc(CS(=O)(=O)CC2Nc3ccc(C(=O)NCc4ccccc4Cl)cc3NC2=O)c1 (centres undefined)	.	.	/	?	8.2µM
CC(C)c1cnc2c(c1SCc1cccc(F)c1)c(=O)n(C)c(=O)n2C	.	.	/	23µM	16µM
Cc1cccc(NC(=S)NNC(=O)COc2ccc(Cl)cc2Cl)c1	.	.	.	.	.
COc1cc(NC(=O)c2cccs2)c(OC)cc1NC(=O)Nc1ccc(F)cc1	.	/	.	23µM	?
CCc1nccn1CCC(=O)NC1CC(C)(C)Cc2c1cnn2-c1ccc(C)cc1 (centres undefined)	.	.	.	?	?
CCN(CC)S(=O)(=O)c1ccc(C(=O)Nc2nnc(-c3ccco3)o2)cc1	.	.	?	23.1µM	?
COC(C[C@@H](O)C[C@@H](O)COCc1ccccc1)OC	.	.	.	.	.
CC1(C)CC(=O)C(C(c2cccnc2)C2C(=O)CC(C)(C)CC2=O)C(=O)C1	.	.	.	.	.
Cc1cc2cc(C)c3nnc(SCC(=O)N4CCN(C(=O)c5ccco5)CC4)n3c2cc1C	/	/	.	12µM	?
O=C(c1cc(-c2ccco2)on1)N1CCN(C(c2ccccc2)c2ccccc2)CC1	.	.	/	16µM	16µM
CCOC(=O)C1CCN(C(=O)CS(=O)(=O)Cc2nc(-c3ccccc3Cl)oc2C)CC1	.	/	.	?	.
CCC1Sc2ccccc2N(CC(=O)NCc2ccc(C)cc2)C1=O (centres undefined)	.	.	/	23µM	?
Cc1c(C(=O)N2CC3CCC2C3)sc2ncnc(NCCc3c[nH]c4ccccc34)c12 (centres undefined)	/	/	/	23µM	?
O=C(CN1C(=O)NC2(CCCCCCC2)C1=O)Nc1cccc(Br)c1	/	.	.	20.6µM	16.4µM
CC(C)(C)NC(=O)CON=C1c2ccccc2-c2ccccc21	.	.	.	23.1µM	23.1µM
O=C(Nc1cccc(S(=O)(=O)N2CCCCCC2)c1)c1cc(=O)c2ccccc2o1	.	.	.	13µM	23µM
O=C(NNC(=S)NC1CCCCC1)c1cccs1	.	.	.	.	.
COc1ccc(N(C(=O)c2snc(C(N)=O)c2N)C(C(=O)NC2CCCCC2)c2ccc(F)cc2)c(OC)c1 (centres undefined)	.	/	.	?	2.9µM
SMILES	miR-21 reporter	TDP1 inh	uPA generation	DT40 TDP1 no CPT	DT40 TDP1 CPT
Cc1ccc(S(=O)(=O)CCc2nnc(NC(=O)CCl)s2)cc1C	.	.	.	13µM	15µM
CSc1nc(N)nc(SCC(=O)Nc2ccc(Cl)cc2)c1C#N	.	.	/	21µM	?
O=C(NCCCN1CCN(c2ccccc2)CC1)c1nnc(Cc2c(F)cccc2Cl)o1	.	.	/	21µM	23µM
COc1nc(N(C)C)nc(N(C)c2cc(Cl)cc(Cl)c2)n1	.	/	.	.	?
Cc1cc(C)c(C)c(S(=O)(=O)N2CCC(C(=O)N(C)Cc3nc4ccccc4c(=O)[nH]3)CC2)c1C	/	/	.	?	?
COc1ccc(CNC(=O)c2cccc(S(=O)(=O)N3CCN(c4ccc(F)cc4)CC3)c2)cc1	/	.	.	?	?
CC1(C#N)c2ccccc2C(Br)=CN1C(=O)c1ccccc1 (centres undefined)	/	.	.	?	?
Cc1ccc(Nc2nc(NCc3ccco3)nc3nccnc23)c(C)c1	/	8.9µM	/	?	?
Cc1cc(C)cc(NS(=O)(=O)c2ccc(NC(=O)c3ccccc3C(=O)O)cc2)c1	/	/	.	.	.
COc1ccc(C2CC(c3cccs3)=NN2S(=O)(=O)c2ccc(C)cc2)cc1 (centres undefined)	/	/	.	23µM	23µM
NC(=S)NC(=O)c1ccccc1	.	.	.	.	.
Cc1ccc(C)c(N2CCN(C(=O)c3cc(C)nc4c3c(C)nn4-c3ccccc3)CC2)c1	.	.	/	18µM	?
CC1=NN(C(=O)c2cccc(Cn3nc(C)c([N+](=O)[O-])c3C)c2)C(O)(C(F)(F)F)C1 (centres undefined)	.	.	/	?	.
O=C(N/N=C/c1ccccc1F)c1cccc2ccccc12	.	/	.	?	?
Cc1ccc(NC2=CC(=O)CC(C)(C)C2)c(N)c1	.	.	.	.	.
C=C1CCN(c2ccc(C(=O)NCc3ccc(OC)cc3)cc2[N+](=O)[O-])CC1	/	/	.	?	20.6µM
CC(C)CC(C(=O)NCc1ccccn1)N1C(=O)c2ccccc2C1=O (centres undefined)	.	.	.	.	.
Oc1c(C(c2ccccc2)N2CCCCC2)ccc2ccccc12 (centres undefined)	/	/	/	?	18µM
COc1ccc(C(=O)/C=C/c2cc(OC)c(O)c(OC)c2)c(F)c1	?	.	.	16.4µM	?
CCc1cccc2c(SC(C)C(=O)NCC3CCCO3)nc(-c3ccccc3)nc12 (centres undefined)	.	.	.	?	?
CCCC(=O)Nc1nnc(SCC(=O)Nc2ccc3c(c2)OCCO3)s1	.	.	.	?	?
COc1ccc(OC)c(NC(=O)COC(=O)C2CCCCC2)c1	/	.	.	.	.
N#CC(c1ccccc1)c1ccc2c(C(F)(F)F)cc(C(F)(F)F)nc2n1 (centres undefined)	?	.	.	18µM	13µM
c1ccc(CCNc2ccc3c(c2)Cc2ccccc2-3)nc1	/	/	.	?	.
Cc1ccc(C(C)C)c(OCCNC(=O)c2cncc(Br)c2)c1	.	.	.	?	?
SMILES	miR-21 reporter	TDP1 inh	uPA generation	DT40 TDP1 no CPT	DT40 TDP1 CPT
O=c1c2ccccc2nc(-c2cccs2)n1-c1ccc2ccccc2c1	.	.	.	?	?
COc1ccc([C@H]2C[C@H](O)[C@@H](n3cc(COC(=O)c4ccccc4)nn3)CN2CC2CCCCC2)cc1	/	/	/	23.1µM	23.1µM
O=C(C1=C[C@H](c2ccc(C(F)(F)F)cc2)C[C@H](OCCCCO)O1)N1CCOCC1	.	.	.	.	.
COc1ccc(C(C(=O)NCc2ccccc2)N(C(=O)c2snc(C(N)=O)c2N)c2ccccc2OC)cc1 (centres undefined)	.	/	.	?	?
Cc1cc(C)c2c(-n3cccc3)c(C(=O)O)sc2n1	.	.	.	.	.
Fc1ccc(-c2cc3nc4c(c(N5CCOCC5)n3n2)CCCC4)cc1	.	.	.	16µM	18µM
FC(F)(F)c1cc(C(F)(F)F)c2ccc(N/N=C/c3ccccc3)nc2n1	.	.	.	.	.
